Assay results as given in PubChem BioAssay (NCI).
Compounds without any hit were thinned out: in the full panel of roughly 83,000, 20% have a hit.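 Growth was measured after 48 h exposure to one concentration of compound in 96-well plates. Values under 10 count as active.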 A number with no mark means an inactive call. Activity calls are given as the source filed them.

Legend:
Experiment in all cases: NCI-60 one-dose screen, 48 h (100 = growth as untreated, 0 = no growth, -100 = all killed)
Conditions in all cases: 10 µM unless noted
DU-145 prostate = system: DU-145 prostate
K-562 leukemia = system: K-562 leukemia
MALME-3M melanoma = system: MALME-3M melanoma
MDA-MB-231 breast = system: MDA-MB-231 breast
RXF 393 renal = system: RXF 393 renal
SF-268 CNS = system: SF-268 CNS
SF-295 CNS = system: SF-295 CNS
SF-539 CNS = system: SF-539 CNS
UACC-257 melanoma = system: UACC-257 melanoma
M14 melanoma = system: M14 melanoma
HCT-15 colon = system: HCT-15 colon
HT29 colon = system: HT29 colon
SNB-75 CNS = system: SNB-75 CNS
SNB-19 CNS = system: SNB-19 CNS
U251 CNS = system: U251 CNS
PC-3 prostate = system: PC-3 prostate
SK-MEL-5 melanoma = system: SK-MEL-5 melanoma
UACC-62 melanoma = system: UACC-62 melanoma
LOX IMVI melanoma = system: LOX IMVI melanoma
SK-MEL-28 melanoma = system: SK-MEL-28 melanoma

SMILES	growth (DU-145 prostate)	growth (K-562 leukemia)	growth (MALME-3M melanoma)	growth (MDA-MB-231 breast) [%]	growth (RXF 393 renal)	growth (SF-268 CNS)	growth (SF-295 CNS)	growth (SF-539 CNS)	growth (UACC-257 melanoma)	growth (M14 melanoma)	growth (HCT-15 colon)	growth (HT29 colon)	growth (SNB-75 CNS)	growth (SNB-19 CNS)	growth (U251 CNS)	growth (PC-3 prostate) [%]	growth (SK-MEL-5 melanoma)	growth (UACC-62 melanoma)	growth (LOX IMVI melanoma)	growth (SK-MEL-28 melanoma)
COc1cccc(-c2nc3sccn3c2-c2ccnc(NCCNS(=O)(=O)c3ccc(C(F)(F)F)cc3)c2)c1	49.4%	25.7%	42.2%	70.1	34%	35.8%	27.7%	53.7%	39.2%	38.4%	33%	35.7%	38.1%	56.5%	42.1%	16.8	14.9%	38.9%	46.3%	57.8%
NC(=O)c1ccc[n+]([C@@H]2O[C@H](COP(=O)([O-])OP(=O)(O)OC[C@H]3O[C@@H](n4cnc5c(N)ncnc54)[C@H](O)[C@@H]3O)[C@@H](O)[C@H]2O)c1	105%	109%	115%	98	125%	104%	108%	90.3%	108%	104%	97.3%	106%	104%	110%	99.5%	114	112%	119%	92.9%	103%
Cc1cc(O)c(C2=NN(c3ccc(S(N)(=O)=O)cc3)C(c3ccccc3Cl)C2)cc1Cl (stereo not given)	4.85% (active)	-18% (active)	34.9%	20	-11.7% (active)	11.6%	63%	41.9%	65.2%	-11.9% (active)	34.8%	0.516% (active)	41.7%	58.1%	7.79% (active)	10.9	36.5%	45.1%	-83.7% (active)	63.2%
N=c1sc(Cc2ccc(Cl)cc2)cn1CC(=O)c1ccc(F)cc1	78.3%	25.6%	87.4%	79.7	82.3%	81.8%	64.7%	85.5%	77.5%	43.1%	50.4%	70.6%	90.3%	88%	79.4%	75.5	62.7%	9.38% (active)	33.2%	87.6%
COc1cc(/C=N/NC(=O)Cn2c(C(C)C)nc3ccccc32)ccc1O	110%	100%	105%	95.5	95.7%	91.2%	104%	94.4%	98.2%	92.6%	98.7%	98.2%	81.5%	99.4%	110%	94.8	97.6%	89.8%	102%	109%
Clc1cccc(Cl)c1C(Nc1nc2ccccc2s1)Nc1nc2ccccc2s1	131%	79.6%	123%	104	104%	105%	143%	93.6%	102%	122%	83.6%	108%	80.8%	99.1%	94.7%	74.2	88.4%	95.7%	86.1%	109%
COc1ccc(Nc2nnc(SCc3ccccc3F)s2)cc1	111%	92.4%	119%	98.4	101%	103%	97.7%	104%	106%	108%	103%	116%	102%	103%	104%	85.6	104%	74.8%	104%	109%
N#C/C(=C\c1ccc(-c2ccccc2F)o1)c1nc(-c2ccco2)cs1	101%	82.8%	96%	85.8	109%	101%	98.6%	98.1%	99.7%	94.8%	62.1%	95.5%	60.7%	95.2%	101%	78.4	84.7%	83.9%	93.7%	104%
CCc1c2c(nc3ccc(OC(=O)NCc4ccc(B5OC(C)(C)C(C)(C)O5)cc4)cc13)-c1cc3c(c(=O)n1C2)COC(=O)[C@]3(O)CC	3.45% (active)	10.8%	-44.1% (active)	13	-61.9% (active)	-5.02% (active)	-0.543% (active)	-47.1% (active)	-44.5% (active)	-16.1% (active)	10.4%	25.2%	-22.1% (active)	1.93% (active)	-33.3% (active)	14.7	-87.4% (active)	-80.5% (active)	-71.6% (active)	3.27% (active)
COc1cc(N=Nc2ccc(N)cc2)c(OC)cc1N=Nc1ccccc1.[Cl][Zn][Cl]	118%	104%	74.1%	84.6	114%	96.5%	116%	87.9%	109%	101%	91.2%	113%	80.9%	105%	104%	90.7	102%	92.2%	88%	109%
COc1cc(CCC[P+](c2ccccc2)(c2ccccc2)c2ccccc2)cc2c1OCO2	48.2%	21.8%	14.6%	29	76.3%	26.1%	68.6%	43%	17.4%	30.8%	106%	79.3%	12.7%	14.9%	23.9%	16.7	-41.2% (active)	-3.87% (active)	32%	27.1%
CCCCCCCCn1ccc2cc(NC(=O)Cn3cc(CN4CCCC4)nn3)ccc21	66.9%	2.29% (active)	-63.3% (active)	11.6	44.6%	46.2%	-68.3% (active)	78.9%	51.6%	-66.5% (active)	-45.6% (active)	-57.8% (active)	96.6%	0.775% (active)	-35.5% (active)	64.9	30.7%	-82.1% (active)	-85.1% (active)	-70.9% (active)
Cc1c(C(=O)N[C@@H](Cc2ccccc2)C(=O)C(=O)NCCc2ccccc2)[nH]c2ccccc2c1=O	101%	91.7%	103%	97.7	112%	98.6%	103%	102%	101%	110%	102%	105%	88.7%	98%	99.6%	93.8	97.8%	92.1%	97.8%	105%
COc1ccc2occ(C3=C(c4c[nH]c5ccccc45)C(=O)N(O)C3=O)c2c1	102%	87.3%	112%	69	107%	91.8%	105%	102%	99%	94.2%	100%	99.7%	99.7%	91.8%	91.7%	81.3	92.7%	80.2%	58.4%	114%
COc1ccc(OC)c(-c2c(C#N)c(-c3ccc(Cl)cc3)nc3c2c(-c2ccccc2)nn3-c2ccccc2)c1	99.1%	97.7%	101%	101	101%	96%	109%	98.8%	100%	101%	105%	109%	85.1%	100%	98.7%	92	110%	90.7%	94.4%	105%
O=S(=O)(Nc1cccc(Cl)c1)c1ccc(-c2cnc(C3CC3)o2)cc1	20.4%	9.52% (active)	58.2%	23.3	13.8%	51%	15.5%	-0.0211% (active)	63.8%	16.2%	23.9%	3.59% (active)	-25.8% (active)	24.1%	22.9%	26.3	16.4%	29.2%	35.4%	68.4%
